Out of some 240,000 compounds screened, about 15 (0.006%) were called active. Calls follow the shape of the dose curve; as a rule, active = well fitted inhibition curve with a large enough effect; inconclusive = small, poorly fitted or top-dose-only effect, or effect the other way, or another doubt; inactive = no such curve, though single readings can be large or run the other way. Not all results are given here.

The target of this experiment is Lysosomal alpha-glucosidase (Homo sapiens) (UniProt P10253). Briefly: qHTS Assay for Inhibitors and Activators of Human alpha-Glucosidase From Spleen Homogenate. The note with it: 4-MU-alpha-glucoside fluorescence; series mostly up to 79.9 µM. An excerpt:
NIH Chemical Genomics Center [NCGC] NIH Molecular Libraries Probe Production Centers Network [MLPCN] MLPCN Grant: R03 MH084841-01 Assay Submitter (PI): Wei Zheng NCGC Assay Overview: Alpha-glucosidase is responsible for the hydrolysis of terminal, non-reducing 1,4-linked alpha-D-glucose residues, which releases alpha-D-glucose. It is a lysosomal hydrolase that is required for the degradation of a small percentage (1-3%) of cellular glycogen in humans. Deficiency of this enzyme results in glycogen-storage disease type II (GSDII), also referred to as Pompe disease, an autosomal recessive disorder. Structurally normal glycogen is accumulated in the lysosomes and cytoplasm in affected patients, primarily in muscle tissues. Excessive glycogen storage within lysosomes may interrupt normal functioning of other organelles and leads to cellular injury. In turn, this leads to enlargement and dysfunction of the entire organ involved (eg: cardiomyopathy and muscle weakness). It has been reported that the improper folding and trafficking of alpha-glucosidase resulting from genetic mutations may account for a significant number of Pompe patients. […] We optimized this alpha-glucosidase assay in 1536-well plate format for identification of novel small molecule inhibitors or activators with structures other than the sugar analogs in order to develop new pharmacological chaperones. In particular, this assay is directed towards discovering compounds active in a more natural setting, tissue homogenate, that may have been missed by screens of the purified enzyme under more stringent conditions.
NCGC Assay Protocol Summary: This is a fluorogenic enzyme assay with 4-methylumbelliferyl-alpha-D-glucopyranoside as the substrate and human spleen homogenate containing alpha-glucosidase as the enzyme preparation. Upon hydrolysis of this fluorogenic substrate, the resulting product, 4-methylumbelliferone (which excites at 365 nm and emits at 440 nm) can be detected by a fluorescence plate reader. Data were normalized to the controls for basal activity (without enzyme) and 100% activity (with enzyme). The AC50 values were determined from concentration-response data modeled with the standard Hill equation. Assay buffer: 50 mM citric acid (titrated with potassium phosphate to pH 5.0), 0.01% Tween-20 (pH 5.0 is an optimal condition for this enzyme assay) 1536-well assay protocol for the alpha-glucosidase from human spleen homogenate: (1) Add 2 ul/well spleen homogenate (1 ug) (2) Add 23 nL compounds in DMSO solution. The final titration was 0.5 nM to 58 uM. (3) Add 2 ul of substrate (1 mM final) (4) Incubate at 37 C for 40 min (5) Add 2 ul stop solution (1M NaOH and 1M Glycine mixture, pH 10) (6) Detect the assay plate in a ViewLux plate reader (PerkinElmer) with Ex=365 nm and Em=440nm. Keywords: Alpha-glucosidase, Pompe Disease, pharmacological chaperone, chaperone therapy, high throughput screening, alpha-glucosidase inhibitor, MLSMR, MLSCN, NIH Roadmap, qHTS and NCGC
On the technique in general: qHTS replaces the single test concentration by a dilution series.
For the compound `BrC1C(Br)C(Br)C(Br)C(Br)C1Br` (stereo not drawn), the result was inactive. The entry for `CCCC(Cl)CCCC(Cl)CCC(Cl)CCC(Cl)CCC(Cl)CCCC(Cl)CCC` (stereo not drawn) is “inactive”. The entry for `O=C(NC(CC(=O)N1CCN(c2ccccc2)CC1)c1ccccc1)c1ccccc1Cl` (stereo not drawn) is “inactive”; for `CC1(C)Cc2cccc(OCC(=O)N3CCN(c4ccc([N+](=O)[O-])cc4)CC3)c2O1` it is “inactive”; for `O=C1C2C(c3ccccc3)CC=CC2C(c2ccoc2)N1Cc1ccccc1` (stereo not drawn) it is “inactive”.

Turning to `COC(=O)CCc1ccccc1S(=O)(=O)N(CCC(=O)OC)Cc1ccccc1`, the outcome was inactive.

Regarding `C=CCSC(CC)(CC)C(N)=O`, the compound was called inactive. The entry for `C/C(=N\NC(=S)Nc1ccc(C)cc1)c1cc2ccccc2o1` is “inactive”; for `O=C(OCC(COC(=O)c1ccccc1)(COC(=O)c1ccccc1)COC(=O)c1ccccc1)c1ccccc1` it is “inactive”. As to `Nc1nc2c(ncn2[C@@H]2O[C@H](COP(=O)(O)OP(=O)(O)OP(=O)(O)O)[C@@H](O)C2O)c(=O)[nH]1` (stereo partly drawn), the compound was classed as inactive. The entry for `C[C@H]1CCC[C@@]2(C)CCCC[C@]12O` is “inactive”.

With `CCC(C(=O)Nc1ccc(C(C)C)cc1)c1ccccc1` (stereo not drawn), the outcome was inactive. The entry for `COc1ccc(C2/C=C\CN(C(=O)c3ccc(C)cc3)C(Cc3ccccc3)C(=O)N2Cc2ccc(F)cc2)cc1` (stereo not drawn) is “inactive”; for `CC(C)CC(COCc1ccc(Cl)cc1)N1CCN(C(=O)c2ccc(C(F)(F)F)cc2)CCC1=O` (stereo not drawn) it is “inactive”. The entry for `COc1ccc(C(CCN2CCOCC2)c2c(OC)cc(OC)c3c2OC(=O)CC3c2ccc(OC)cc2)cc1` (stereo not drawn) is “inactive”.

Regarding `Cc1ccc(Nc2nc(C)cc(C)c2C(N)=O)cc1`, the compound was called inactive. The entry for `O=C(CN1C(=O)NC(Cc2ccccc2)(Cc2ccccc2)C1=O)NCC1CCCCC1` is “inactive”; for `C=C1CCN(C(CC(C)C)C(=O)NCc2cc(OC)c(OC)c(OC)c2)S(=O)(=O)c2ccccc21` (stereo not drawn) it is “inactive”; for `CCOC(=O)C(=CNNc1ccsc1C(=O)OC)C(=O)OCC` it is “inactive”. The entry for `CCCCN(CC)CCNC(=O)CCNC(=O)Cn1ccc2ccccc2c1=O` is “inactive”; for `O=C(CCCc1ccccc1)NCc1ccccc1` it is “inactive”; for `COC(=O)c1c(C)[nH]c(C(=O)/C=C/c2ccc(Cl)cc2)c1C` it is “inactive”. The entry for `O=c1ccn([C@@H]2O[C@H](COP(=O)(O)OP(=O)(O)OP(=O)(O)O)[C@@H](O)[C@H]2O)c(=O)[nH]1` is “inactive”; for `COCOc1cc(OC)ccc1C(=O)/C=C/c1ccc([N+](=O)[O-])cc1` it is “inactive”. Turning to `CC(C)CO`, the compound was called inactive. Turning to `CC(=O)Nc1ccc(S(=O)(=O)N2N=NC3C2C2CC4C3(CN(C(=O)OC(C)(C)C)S4(=O)=O)O2)cc1` (stereo not drawn), the call was inactive.

Consider `O=C(CCN1CCCCC1)N=Nc1c(O)[nH]c2ccccc12`, for which the compound was classed as inactive.

Take `CC(=O)OCC(NC(=O)C(Cc1ccccc1)NC(=O)OC(C)(C)C)C1OC(n2ccc(=O)[nH]c2=O)C(OC(C)=O)C1OC(C)=O` (stereo not drawn): the compound was classed as inactive. The entry for `COc1ccc(NC(=O)c2sc(N3CCOCC3)nc2-c2ccccc2)c(OC)c1` is “inactive”; for `S=C(NNC(=S)NC1CC2CCC1C2)NC1CC2C=CC1C2` (stereo not drawn) it is “inactive”. The entry for `O=S(O)S(=O)(=O)O` is “inactive”. The entry for `COc1ccc(-c2ccc(OC)c(C3C4C=CCC(C)C4C(=O)N3Cc3ccccc3)c2)cc1C` (stereo not drawn) is “inactive”; for `COC(=O)c1ccc([C@@H](O)[C@H](C)C(=O)CC(=O)OC(C)(C)C)cc1` it is “inactive”. On to `O=C(Cc1c[nH]c2ccccc12)N/N=C/c1cccc(F)c1`, for which the call was inactive.

Regarding `CCN(CC)CCNCc1ccc(OCc2ccc(Cl)nc2)c(OC)c1`, the compound was classed as inactive. As to `N#CC1=C(N)Oc2[nH]c(=S)[nH]c(=O)c2C12C(=O)Nc1ccccc12` (stereo not drawn), the compound was called inactive.

In the case of `C/C(=N\NC(=O)c1cc2c(s1)CCC(C)C2)c1cccnc1` (stereo not drawn), the call was inactive. On to `O=C(Nc1cccc(CCc2ccccn2)c1)c1ccc(Cl)cc1`, for which the result was inactive. For `C=C1/C(=C\C=C2\CCCC3(C)C2CCC3C(C)/C=C/C(O)C2CC2)CC(O)CC1O` (stereo not drawn), the call was inactive. The entry for `Clc1ccc(C2=CSC3=Nc4cccc5cccc(c45)N23)cc1` is “inactive”; for `CCOc1ccc(CN2CCN(Cc3ccc(C)o3)CC2CCO)cc1` (stereo not drawn) it is “inactive”. The entry for `COc1ccc(NC(C(=O)Nc2cccc(C(C)=O)c2)c2ccccc2)cc1` (stereo not drawn) is “inactive”.

Consider `N#CCC(=O)N/N=C/c1ccc(SCC(=O)Nc2ccccc2)o1`, for which the compound was called inactive. The entry for `O=C(O)c1ccc(/C=C2/SC(=S)N(c3cccc(C(F)(F)F)c3)C2=O)cc1` is “inactive”. As to `O=c1cc(-c2ccc(O)cc2)oc2c(-c3cc(-c4cc(=O)c5c(O)cc(O)cc5o4)ccc3O)c(O)ccc12`, the compound was classed as inactive. The entry for `COc1ccc([N+](=O)[O-])cc1NC(=O)C(C)OC(=O)C1c2ccccc2Oc2ccccc21` (stereo not drawn) is “inactive”; for `Cc1cc(C)nc(NS(=O)(=O)c2ccc(N/C=C\C(=O)c3cccs3)cc2)n1` it is “inactive”; for `CC(=O)N1CC[n+]2c(-c3ccc([N+](=O)[O-])cc3)csc21` it is “inactive”.

The values above are taken from PubChem BioAssay AID2112 (National Center for Advancing Translational Sciences (NCATS), 2009).
